Bioassay records from PubChem BioAssay.
T cruzi growth-1: T. cruzi intracellular proliferation inhibitors, primary screen, cell-based, beta-gal Tulahuen parasites, NIH3T3 host, luminescence | AID 624255, 2012 | T. cruzi beta-gal in NIH3T3, GalScreen luminescence, 90 h | 77,000 compounds, 5.9% hits | inhibition, % at 8.34 µM;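 active means mean inhibition above about 93%, with at least 55% of replicates each passing it, limit read from the data, passing the limit was not always enough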
C diff HTS: C. difficile growth inhibitors, primary screen, HTS. Clostridium difficile clinical isolate growth, OD600, 24 h; stronger effect = lower value. growth activity, negative = inhibition, % at 16 µg/mL (by protocol). 86,000 compounds, 0.25% hits. AID 1259249, 2017;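 active means mean growth activity at or below -80% and every replicate also at or below -80%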;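 further: 0% = DMSO wells and -100% = levofloxacin 16 µg/mL wells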
Pf Dd2 growth: P. falciparum Dd2 growth inhibitors, primary screen, SYBR Green fluorescence, single dose replicates. 72 h; stronger effect = lower value. activity change, % at 10 µM. 94,000 compounds, 2.3% hits; in the data active means activity change below about -80%
T cruzi growth-2: T. cruzi intracellular proliferation inhibitors, confirmation, cell-based, NIH3T3 host, beta-gal parasite, luminescence, cherry-pick. shares compounds with T cruzi growth-1. T. cruzi beta-gal in NIH3T3, GalScreen luminescence, 90 h. 5,600 compounds, 72% hits. inhibition, % at 8.35 µM. AID 651739, 2012;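 active means mean replicate inhibition above about 95% and at least 55% of replicates individually reaching it, limit read from the data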
T cruzi growth-3: inhibitors of intracellular T. cruzi replication, confirmation, NIH3T3 host cells, beta-gal parasites, cherry-pick, set 2. shares compounds with T cruzi growth-1. T. cruzi beta-gal in NIH3T3, GalScreen luminescence, 90 h. 5,600 compounds, 21% hits. inhibition, % at 2.09 µM;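 active means mean inhibition above about 95%, with at least 55% of replicates also reaching it, limit read from the data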;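 further: plate controls were neutral control median for no effect and positive control median for full effect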
NIH3T3 tox: cytotoxicity in mouse NIH/3T3 fibroblasts, confirmation, cytotoxicity control for T. cruzi proliferation inhibitor project, cell-based, cherry-pick, single point. cytotoxicity (signal decrease), % at 8.35 µM. AID 651742, 2012. NIH/3T3 viability, CellTiter-Glo ATP luminescence, 90 h. shares compounds with T cruzi growth-1. 5,600 compounds, 14% hits;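 active means mean signal decrease across replicates above about 35% based on untreated-well scatter, with enough replicates individually passing, limit read from the data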;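 further: 0% = median of neutral control wells and 100% = median of positive control wells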
3T3 cytotox 2: NIH/3T3 fibroblast cytotoxicity, confirmation, cytotoxicity control, cell-based, cherry-pick, single point, set 2 | shares compounds with T cruzi growth-1 | NIH/3T3 viability, CellTiter-Glo ATP luminescence, 90 h | inhibition, % at 24.9 µM | 5,600 compounds, 56% hits;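 active means mean loss of cell viability signal at or above a set limit, and enough replicates individually reaching it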;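 further: 0% = median of neutral control wells and 100% = median of positive control wells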
* marks the source's active call; other numbers are inactive results; ? = inconclusive; · = no result shown. Sampled rows, rich in hits. Any-hit rate of the full collection: about 6.7%.

SMILES	T cruzi growth-1	C diff HTS	Pf Dd2 growth	T cruzi growth-2	T cruzi growth-3	NIH3T3 tox	3T3 cytotox 2
C[C@@H]1CN([C@@H](C)CO)C(=O)c2cc(NC(=O)Nc3ccccc3)ccc2O[C@@H]1CN(C)Cc1ccc(Cl)c(Cl)c1	70	19	24	·	·	·	·
Cc1ccc(S(=O)(=O)N(C)C[C@H]2OCCCC[C@H](C)Oc3ccc(NC(=O)Nc4cccc5ccccc45)cc3C(=O)N([C@H](C)CO)C[C@@H]2C)cc1	·	1	-9	·	·	·	·
COCC(=O)Nc1ccc2c(c1)C(=O)N(C)[C@@H]1CC[C@H](CC(=O)NC3CCCC3)O[C@@H]1CO2	-1	-3	-5	·	·	·	·
C[C@H]1CN([C@@H](C)CO)C(=O)c2cc(NC(=O)Nc3ccc(F)cc3)ccc2O[C@@H]1CN(C)C(=O)Nc1ccc(F)cc1	-10	1	25	·	·	·	·
O=C(N[C@@H]1CC[C@@H](CC(=O)N2CCCCC2)O[C@@H]1CO)c1cccc(F)c1	12	-3	-6	·	·	·	·
C[C@@H]1CN([C@@H](C)CO)S(=O)(=O)c2ccc(/C=C/c3ccccc3)cc2O[C@H]1CN(C)C(=O)c1ccncc1	101*	6	-33	103*	66	38*	70*
C[C@H]1CN([C@@H](C)CO)S(=O)(=O)c2ccc(C#CC(C)(C)O)cc2O[C@H]1CN(C)Cc1ccccc1	77	1	-32	·	·	·	·
CCCNC(=O)Nc1ccc2c(c1)C(=O)N(C)C[C@H](OC)[C@@H](C)CN(CCC(F)(F)F)[C@@H](C)CO2	56	·	·	·	·	·	·
C[C@H](CO)N1C[C@H](C)[C@H](CN(C)C(=O)Nc2ccccc2)OCCCC[C@H](C)Oc2ccc(NS(=O)(=O)c3cccs3)cc2C1=O	42	5	·	·	·	·	·
COc1ccc(NC(=O)Nc2cccc3c2O[C@H](CN(C)C(=O)Nc2ccccc2)[C@H](C)CN([C@@H](C)CO)C3=O)cc1	11	3	-15	·	·	·	·
Cc1ccc(S(=O)(=O)N(C)C[C@H]2Oc3ncc(C#CCC(C)C)cc3C(=O)N([C@H](C)CO)C[C@@H]2C)cc1	110*	-4	-30	?	52	4	33*
CCCN(C)C[C@@H]1OCCCC[C@@H](C)Oc2ccc(NS(=O)(=O)c3ccc(C)cc3)cc2C(=O)N([C@H](C)CO)C[C@@H]1C	43	2	-46	·	·	·	·
CC(C)CC#Cc1cnc2c(c1)C(=O)N([C@@H](C)CO)C[C@@H](C)[C@@H](CN(C)Cc1cccc(F)c1)O2	99*	4	-30	106*	83	23	45*
C[C@H](CO)N1C[C@H](C)[C@@H](CN(C)Cc2ccccn2)Oc2cc(-c3ccncc3)ccc2S1(=O)=O	109*	2	-50	99*	105*	55*	88*
C[C@@H]1CN([C@H](C)CO)S(=O)(=O)c2ccc(/C=C/c3ccccc3)cc2O[C@H]1CN(C)C(=O)c1ccccc1	128*	10	-79	111*	87	16	100*
COc1ccc(S(=O)(=O)N2C[C@@H](O)COC[C@H]3O[C@@H](CC(=O)NCc4ccc(Cl)c(Cl)c4)CC[C@@H]32)cc1	118*	-2	-68	107*	25	8	26
O=C(NCC1CC1)[C@H]1[C@H](CO)[C@H]2Cn3c(cccc3=O)[C@H]2N1Cc1cncnc1	-37	1	·	·	·	·	·
CCNC(=O)[C@@H]1[C@@H](CO)[C@@H]2Cn3c(ccc(C4=CCCC4)c3=O)[C@@H]2N1C(=O)CC1CC1	?	1	8	55	18	0	-11
CC(C)C#Cc1ccc([C@H]2[C@@H](C#N)N(C(=O)C3CCC3)[C@@H]2CO)cc1	90	-4	-11	·	·	·	·
C[C@@H]1CN([C@@H](C)CO)C(=O)Cc2cc(NC(=O)C3CC3)ccc2O[C@@H]1CN(C)Cc1ccccc1	4	1	-27	·	·	·	·
C[C@@H](NC(=O)C[C@@H]1CC[C@H](NC(=O)Nc2ccc3c(c2)OCO3)[C@@H](CO)O1)c1ccccc1	12	·	-30	·	·	·	·
COc1ccc(S(=O)(=O)Nc2ccc3c(c2)CC(=O)N([C@@H](C)CO)C[C@H](C)[C@H](CN(C)Cc2ccc(C(=O)Nc4ccccc4N)cc2)O3)cc1	·	0	-79	·	·	·	·
CN1C(=O)c2cc(NC(=O)Cc3cccs3)ccc2OC[C@H]2O[C@@H](CC(=O)N[C@@H]3CCN(Cc4ccccc4)C3)CC[C@H]21	90	-6	·	·	·	·	·
O=C(C[C@H]1C=C[C@@H](NC(=O)CN2CCOCC2)[C@H](CO)O1)NC1CCCCC1	-68	1	35	·	·	·	·
Cc1ccc(S(=O)(=O)N(C)C[C@@H]2OCCCC[C@H](C)Oc3ccc(NC(=O)Nc4ccc5c(c4)OCO5)cc3C(=O)N([C@H](C)CO)C[C@@H]2C)cc1	119*	·	-56	111*	105*	0	24
SMILES	T cruzi growth-1	C diff HTS	Pf Dd2 growth	T cruzi growth-2	T cruzi growth-3	NIH3T3 tox	3T3 cytotox 2
CC(C)CC#Cc1cnc2c(c1)C(=O)N([C@@H](C)CO)C[C@H](C)[C@@H](CN(C)S(=O)(=O)c1ccccc1)O2	?	-12	-45	102*	72	13	?
CC(C)NC(=O)N[C@@H]1CC[C@@H](CCNS(=O)(=O)c2ccc(F)cc2)O[C@@H]1CO	·	-1	9	·	·	·	·
O=C(NCC1CC1)[C@@H]1[C@@H](CO)[C@@H]2Cn3c(ccc(-c4cccnc4)c3=O)[C@@H]2N1Cc1cocn1	20	-1	-3	·	·	·	·
O=C(C[C@@H]1CC[C@@H]2[C@H](COC[C@@H](O)CN2Cc2cc(F)ccc2F)O1)N[C@H]1CCN(Cc2ccccc2)C1	95	-2	-28	·	·	·	·
OC[C@H]1[C@H](c2ccc(-c3ccc(F)cc3)cc2)[C@@H]2CN(Cc3cccnc3)CCCCN12	110*	-2	-66	114*	91	17	103*
CCC(=O)N1CCCCN2[C@H](CO)[C@@H](c3ccc(/C=C/c4ccccc4)cc3)[C@H]2C1	91	-1	-26	·	·	·	·
